# In PubChem BioAssay (NCI):
# About 83,000 compounds went through this panel and 20% of them were active in at least one assay; those are over-represented in the sample as a whole.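 Plates (96-well) were seeded with cells, treated with compound at one concentration, and incubated for 48 hours before percent growth was determined.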 A number with no mark means an inactive call. Active and inactive are the calls of the source. Rule for the calls: active = growth percent below 10; inactive = the rest.
# Legend:
# Experiment in all cases: NCI-60 one-dose screen, 48 h (100 = growth as untreated, 0 = no growth, -100 = all killed)
# Conditions in all cases: 10 µM unless noted
# DU-145 prostate = system: DU-145 prostate
# K-562 leukemia = system: K-562 leukemia
# MALME-3M melanoma = system: MALME-3M melanoma
# MDA-MB-231 breast = system: MDA-MB-231 breast
# RXF 393 renal = system: RXF 393 renal
# SF-268 CNS = system: SF-268 CNS
# SF-295 CNS = system: SF-295 CNS
# SF-539 CNS = system: SF-539 CNS
# UACC-257 melanoma = system: UACC-257 melanoma
# M14 melanoma = system: M14 melanoma
# HCT-15 colon = system: HCT-15 colon
# HT29 colon = system: HT29 colon
# SNB-75 CNS = system: SNB-75 CNS
# U251 CNS = system: U251 CNS
# PC-3 prostate = system: PC-3 prostate
# SK-MEL-5 melanoma = system: SK-MEL-5 melanoma
# UACC-62 melanoma = system: UACC-62 melanoma
# LOX IMVI melanoma = system: LOX IMVI melanoma
# SK-MEL-28 melanoma = system: SK-MEL-28 melanoma
Compound,growth (DU-145 prostate),growth (K-562 leukemia),growth (MALME-3M melanoma),growth (MDA-MB-231 breast),growth (RXF 393 renal),growth (SF-268 CNS),growth (SF-295 CNS),growth (SF-539 CNS),growth (UACC-257 melanoma),growth (M14 melanoma),growth (HCT-15 colon),growth (HT29 colon),growth (SNB-75 CNS),growth (U251 CNS),growth (PC-3 prostate),growth (SK-MEL-5 melanoma),growth (UACC-62 melanoma),growth (LOX IMVI melanoma),growth (SK-MEL-28 melanoma)
O=C(NCCCNc1cc(-c2cn(-c3ccccc3)nc2-c2cccc(O)c2)ccn1)c1cccc(O)c1,78.3%,7.59% (active),64.2%,43.5%,77.3%,63.8%,83.3%,69.5%,58.4%,52.8%,79.5%,87%,59.8%,42.3%,39.4%,43.7%,42%,54.1%,77.6%
O=c1cc(C2NNC(=S)N2)c2ccc3ccccc3c2o1 (stereo not given),109%,90.5%,104%,96.3%,87.4%,102%,100%,94.1%,116%,102%,98.1%,100%,105%,96.8%,85.2%,96.8%,86.3%,87.5%,114%
COc1ccc(CN2C(=O)C(Cl)=C(Nc3cccc(C(F)(F)F)c3)C2=O)cc1,84.9%,27.9%,52.1%,46.6%,23.6%,33.7%,38.1%,7.41% (active),54.9%,63.5%,34.8%,57.1%,66.9%,28.2%,19.2%,63.3%,58.1%,25.2%,55.2%
COc1ccc(-c2nc3ccc4[nH]ncc4c3c3c2CCCC3)cc1B(O)O,45.9%,59.8%,75%,69.3%,6.38% (active),56.3%,56.3%,52.8%,88.5%,46.5%,34.4%,67.2%,18.9%,78%,57.6%,73.8%,,40.4%,68.1%
Cc1c(O)cc(-c2cnc(N/N=C\c3ccc(Cl)cc3)s2)c(O)c1C,100%,72.2%,107%,95.4%,81.3%,92.4%,99.9%,78.8%,91.2%,96.2%,85%,101%,94.2%,89.9%,66.4%,79.8%,,62.2%,94.4%
C[C@H]1[C@H]2[C@H]3CC[C@@H]4[C@@]5(C)C/C(=C/c6cccnc6)C(=O)C(C)(C)[C@@H]5CC[C@@]4(C)[C@]3(C)CC[C@]23CO[C@]1(C)[C@@H](C(=O)/C=C\c1cccnc1)C3,-28.8% (active),6.51% (active),-33.5% (active),-30.7% (active),-91.8% (active),7.1% (active),6.07% (active),-32.4% (active),13.2%,-20.1% (active),-15.3% (active),26.4%,32.7%,-68% (active),-3.56% (active),-82.2% (active),-25.6% (active),-85.2% (active),-17.8% (active)
CNC(=O)NCC1OC(n2cnc3c(NC(=O)Nc4ccccc4)ncnc32)C(O[Si](C)(C)C(C)(C)C)C1CC(=O)N(C)OC (stereo not given),25.3%,16.1%,12.3%,15.2%,-68.2% (active),33.2%,-41.2% (active),0.123% (active),5.59% (active),34.4%,11.9%,-25.5% (active),-7.28% (active),-15.2% (active),-20.8% (active),25.9%,34.4%,18.6%,7.73% (active)
Cc1c(Cl)cc(-n2c(=O)c3ccccc3c3ccccc3c2=O)cc1Cl,121%,106%,90.5%,84.2%,123%,105%,102%,110%,104%,93%,110%,103%,89.9%,102%,82%,107%,92.6%,95.2%,117%
COc1ccc(-c2nc3sccn3c2-c2cc(-c3cc(OC)c(OC)c(OC)c3)on2)cc1,93.3%,47.4%,105%,80.9%,110%,98.2%,109%,73.7%,141%,91.7%,96.9%,86.1%,77.4%,107%,58.9%,68.7%,89.1%,90.5%,127%
c1csc(-c2c3ccc(=[N+]4CCCCC4)cc-3oc3cc(N4CCCCC4)ccc23)c1,-96.6% (active),-29.5% (active),-58.8% (active),-50.9% (active),-97% (active),-88.8% (active),-53.7% (active),-91.3% (active),-69.8% (active),-87.8% (active),-70% (active),-74.2% (active),-47.4% (active),-71.7% (active),-65.7% (active),-90.5% (active),-76.1% (active),-76.2% (active),-66.4% (active)
COc1ccccc1NC(=O)N/C(N)=N/c1nc2ccccc2s1,19.3%,12.9%,57.6%,48.1%,4.12% (active),49.5%,39.2%,-31.5% (active),75.4%,8.17% (active),16.5%,8.24% (active),22.6%,18.3%,25%,23.7%,31.4%,34.3%,53.4%
N#C/C(=C\c1ccc(Br)cc1)n1nnc2cc(F)c(F)cc21,15.6%,9.36% (active),65.7%,15%,2.12% (active),33.8%,98.6%,-2.33% (active),50.6%,18.1%,11.1%,13.2%,12.8%,30%,,44.8%,13.3%,-49.1% (active),42.8%
O=C(CSc1nnc(-c2ccc(NC(=O)c3cccnc3)cc2)o1)Nc1cccc(Br)c1,102%,66.3%,93.1%,93%,111%,102%,87.2%,70.6%,102%,101%,90.6%,107%,72.1%,68.7%,82.8%,92.9%,104%,93.6%,110%
C=C1C(=O)O[C@H]2[C@H]1CC/C(CNC(=O)/C=C/c1ccc(Cl)cc1Cl)=C\CC[C@@]1(C)O[C@@H]21,-80.7% (active),-31.2% (active),-89.8% (active),-42.1% (active),-84.6% (active),-69.7% (active),39.2%,-72.4% (active),-51.7% (active),-57.5% (active),-64% (active),-58.4% (active),21.3%,8.28% (active),-26.4% (active),3.01% (active),-65.2% (active),-97.2% (active),-68.2% (active)
CCOC(=O)C/C(C)=N\NC(=O)c1ccncc1,107%,93.2%,83.8%,102%,72.3%,101%,92.9%,97.7%,107%,106%,108%,100%,107%,107%,96.5%,104%,88.1%,105%,116%
O=C1OC(c2nc3ccccc3s2)=C/C1=C\c1ccc(O)cc1,111%,102%,100%,87.2%,119%,100%,101%,93%,114%,105%,111%,99.5%,92.7%,107%,88.8%,104%,,94.3%,107%
